{"source": "PubChem BioAssay (EPA / NIEHS)", "note": "Where “and” joins values, the source holds several entries; their conditions need not be identical. Equal entries are not always repeated. A structure can be active in one record and inactive in another. Calls of active or inactive are those of the source. Rule for the calls: active = hit-call score of the fitted dose curve at least 0.9, where 1 is the maximum; inactive = score below 0.9."}
{"assay": "ATG_MRE_CIS: Attagene CIS-FACTORIAL HepG2 Assay for human Metal Responsive Element (MRE) (AID 2282954)", "settings": "HepG2 MRE cis-reporter transcription, Attagene multiplex; actives raise or lower the signal", "procedure": "ATG_CIS is a cell-based, multiplexed-readout assay that uses HepG2, a human liver cell line, with measurements taken at 24 hours after chemical dosing in a 24-well plate.ATG_MRE_CIS is one of 52 assay component(s) measured or calculated from the ATG_CIS assay. It is designed to make measurements of mRNA induction, a form of inducible reporter, as detected with fluorescence intensity signals by Reverse transcription polymerase chain reaction (RT-PCR) and Capillary electrophoresis technology.Data from the assay component ATG_MRE_CIS was analyzed into 1 assay endpoint. This assay endpoint, ATG_MRE_CIS, was analyzed with bidirectional fitting relative to DMSO as the negative control and baseline of activity. Using a type of inducible reporter, measures of mRNA for gain or loss-of-signal activity can be used to understand the reporter gene at the transcription factor-level as they relate to the gene MTF1. Furthermore, this assay endpoint can be referred to as a primary readout, because this assay has produced multiple assay endpoints where this one serves a reporter gene function. To generalize the intended target to other relatable targets, this assay endpoint is annotated to the dna binding intended target family, where the subfamily is zinc finger.\nHuman liver HepG2 cells are transiently transfected with multiple reporter transcription units (MRTUs) in 6-well plates using FuGene 6 reagent (Roche; 3 ml FuGene/1 mg DNA). The MRTU constructs are regulated by a cis-regulating element (promoter). […] A major difference between the CIS and TRANS system is that in CIS activities of endogenous TFs are measured, whereas the TRANS assay evaluates changes in activities of exogenous, chimeric NR-Gal4 proteins. […] At the end of 24 hour incubation, total RNA was isolated using TriZol reagent (Invitrogen). The isolated RNA is then reverse-transcribed using oligo(dT) primer and Mo-MLV reverse transcriptase (Invitrogen) with DNAse I (Ambion) treatment for 30 min. The one-tenth of the produced cDNA was amplified by PCR using Taq DNA polymerase (Invitrogen) and two reporter sequence-specific primers. The PCR products were fluorescently labeled by primer extension with 6-arboxyfluorescein (6-FAM) 5'-labeled reporter sequence-specific primer (2 min at 95 C, 20 s at 68 C and 10 min at 72 C) and these products were digested with 5U of HpaI (New England Biolabs) for 2h at 37 C. The fragments were purified using Qiaquick PCR columns (Qiagen), analyzed on an ABI 3130xL genetic analyzer (Applied Biosystems) with peak positions identified by using a set of X-rhodamine (ROX)-labeled MapMarker1000 molecular weight standards (BioVentures). The raw capillary electrophoresis data was processed using Attagraph software (Attagene)."}
{"smiles": "O=C(c1ccccc1)C1CCCCC1", "outcome": "inactive"}
{"smiles": "CCOC(=O)[C@H](C)Oc1ccc(Oc2nc3ccc(Cl)cc3o2)cc1", "outcome": "inactive"}
{"smiles": "CCN(Cc1c(F)cccc1Cl)c1c([N+](=O)[O-])cc(C(F)(F)F)cc1[N+](=O)[O-]", "outcome": "inactive"}
{"smiles": "N[C@@H](Cc1cc(I)c(Oc2ccc(O)c(I)c2)c(I)c1)C(=O)O", "AC50": "50.6 µM (active) and 23.7 µM (active) and 94 µM (active)", "outcome": "inactive"}
{"smiles": "COC(=O)c1c(Cl)nn(C)c1S(=O)(=O)NC(=O)Nc1nc(OC)cc(OC)n1", "outcome": "inactive"}
{"smiles": "COc1nc(C)nc(NC(=O)NS(=O)(=O)c2ccccc2OCCCl)n1", "outcome": "inactive"}
{"smiles": "CN(C)C(=O)Nc1ccc(Cl)c(Cl)c1", "outcome": "inactive", "AC50": "77.4 µM (active)"}
{"smiles": "C#CCOC(=O)[C@@H](C)Oc1ccc(Oc2ncc(Cl)cc2F)cc1", "outcome": "inactive"}
{"smiles": "CCCCOCCOCCOCc1cc2c(cc1CCC)OCO2", "outcome": "inactive"}
{"smiles": "CCCCC(CC)COC(=O)c1ccccc1C(=O)O", "note": "(stereo not given)", "outcome": "inactive"}
{"smiles": "c1ccc2[nH]c(-c3cscn3)nc2c1", "outcome": "inactive"}
{"smiles": "COC(=O)CSc1cc(N=c2sc(=O)n3n2CCCC3)c(F)cc1Cl", "outcome": "inactive"}
{"smiles": "C[C@]12CC[C@@H]3c4ccc(O)cc4C[C@@H](CCCCCCCCCS(=O)CCCC(F)(F)C(F)(F)F)[C@H]3[C@@H]1CC[C@@H]2O", "note": "(stereo not given in full)", "outcome": "inactive", "AC50": "1.39 µM (active)"}
{"smiles": "CC(=O)[C@H]1CC[C@H]2[C@@H]3CCC4=CC(=O)CC[C@]4(C)[C@H]3CC[C@]12C", "AC50": "33.4 µM (active) and 38.9 µM (active) and 117 µM (active)", "outcome": "inactive"}
{"smiles": "CC(=O)S[C@@H]1CC2=CC(=O)CC[C@]2(C)[C@H]2CC[C@@]3(C)[C@@H](CC[C@@]34CCC(=O)O4)[C@H]12", "AC50": "76.9 µM (active) [middle of 4 runs]", "outcome": "inactive"}
{"smiles": "CCC(C)OC(=O)N1CCCCC1CCO", "note": "(stereo not given)", "outcome": "inactive"}
{"smiles": "COC(=O)c1ccccc1C(=O)O", "outcome": "inactive"}
{"smiles": "CCOC(=O)NCCOc1ccc(Oc2ccccc2)cc1", "AC50": "66.2 µM (active)"}
{"smiles": "O=C(O)c1ccccc1", "outcome": "inactive"}
{"smiles": "CCOC(=O)COc1cc(-n2ncc(C(F)(F)F)c(C)c2=O)c(F)cc1Cl", "outcome": "inactive"}
{"smiles": "CCCCC(CC)CN1C(=O)C2C3C=CC(C3)C2C1=O", "note": "(stereo not given)", "AC50": "68.5 µM (active)"}
{"smiles": "CC1(C)C(C=C(Cl)Cl)C1C(=O)OCc1cccc(Oc2ccccc2)c1", "note": "(stereo not given)", "outcome": "inactive"}
{"smiles": "COCCO", "outcome": "inactive"}
{"smiles": "COC(=O)c1ccccc1S(=O)(=O)NC(=O)Nc1nc(OC(F)F)cc(OC(F)F)n1", "outcome": "inactive"}
{"smiles": "C#C[C@]1(O)CC[C@H]2[C@@H]3CCC4=CC(=O)CC[C@@H]4[C@H]3CC[C@@]21CC", "outcome": "inactive"}
{"smiles": "O=C(Nc1ccc([N+](=O)[O-])cc1Cl)c1cc(Cl)ccc1O", "AC50": "0.947 µM (active)"}
{"smiles": "CCCCOC(=O)[C@@H](C)Oc1ccc(Oc2ccc(C(F)(F)F)cn2)cc1", "outcome": "inactive"}
{"smiles": "CCC(O)=C1C(=O)CC(C(=O)O)CC1=O", "note": "(stereo not given)", "outcome": "inactive"}
{"smiles": "CCOC(=O)c1ccc(O)cc1", "outcome": "inactive"}
{"smiles": "C[C@]12C[C@H](O)[C@H]3[C@@H](CCC4=CC(=O)CC[C@@]43C)[C@@H]1CC[C@@H]2C(=O)CO", "outcome": "inactive"}
{"smiles": "CCCCCCC(C)OC(=O)COc1nc(F)c(Cl)c(N)c1Cl", "note": "(stereo not given)", "outcome": "inactive"}
{"smiles": "COC(=O)c1ccc(I)cc1S(=O)(=O)NC(=O)Nc1nc(C)nc(OC)n1", "outcome": "inactive"}
{"smiles": "c1ccc(Nc2ccccc2)cc1", "outcome": "inactive"}
{"smiles": "COC(=O)c1cccc(C)c1S(=O)(=O)NC(=O)Nc1nc(OCC(F)(F)F)nc(N(C)C)n1", "outcome": "inactive"}
{"smiles": "COC(=O)c1ccc(CNS(C)(=O)=O)cc1S(=O)(=O)NC(=O)Nc1nc(OC)cc(OC)n1", "outcome": "inactive"}
